In the supplement of paper PMC10849652:
The full data set covers some 7,900 targets. This sample favours those with a hit. About 0.6% of all pairs of compound and target were hits.

Compound: C#Cc1cccc(Nc2ncnc3cc(OCCOC)c(OCCOC)cc23)c1 [erlotinib]
Assay: log2 fold change, soluble protein after heating vs DMSO (PISA); higher = thermal stabilisation; K562 cells, 10 uM, 30 min; active = over 0.2 and 3.5 SD of the protein, either way, in both replicates (recomputed)
Method in brief: (§1)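 Soluble protein was defined as the supernatant after 21,000xg for 90 min. It came from K562 cells at 2×10^6 cells/mL given 10 μM compound for 30 min, heated in aliquots for 3 min across 48°C-58°C, pooled, and extracted in PBS with 0.5% NP-40 at 4°C, and was quantified by TMTpro 16plex LC-MS/MS with equalised channel sums. Thermal stability against control samples, from duplicates, is reported as log2 fold change.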

UniProt Q96K49, sequence (Q96K49 whole entry, looked up): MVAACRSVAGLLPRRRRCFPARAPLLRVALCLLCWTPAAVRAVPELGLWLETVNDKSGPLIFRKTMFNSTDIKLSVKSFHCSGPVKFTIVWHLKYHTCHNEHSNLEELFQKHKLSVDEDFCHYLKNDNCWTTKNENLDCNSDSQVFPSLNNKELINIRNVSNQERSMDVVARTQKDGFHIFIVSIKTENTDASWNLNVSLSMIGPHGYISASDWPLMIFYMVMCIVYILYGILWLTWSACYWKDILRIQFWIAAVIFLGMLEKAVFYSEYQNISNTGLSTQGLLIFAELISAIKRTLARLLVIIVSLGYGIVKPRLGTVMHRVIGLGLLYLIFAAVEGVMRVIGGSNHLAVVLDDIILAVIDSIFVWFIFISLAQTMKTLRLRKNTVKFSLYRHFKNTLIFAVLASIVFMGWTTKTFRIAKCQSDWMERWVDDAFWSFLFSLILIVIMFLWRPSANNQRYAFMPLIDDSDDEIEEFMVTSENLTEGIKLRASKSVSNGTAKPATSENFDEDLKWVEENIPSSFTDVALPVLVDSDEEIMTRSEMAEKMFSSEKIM
UniProt Q502W6, sequence (Q502W6 whole entry, looked up): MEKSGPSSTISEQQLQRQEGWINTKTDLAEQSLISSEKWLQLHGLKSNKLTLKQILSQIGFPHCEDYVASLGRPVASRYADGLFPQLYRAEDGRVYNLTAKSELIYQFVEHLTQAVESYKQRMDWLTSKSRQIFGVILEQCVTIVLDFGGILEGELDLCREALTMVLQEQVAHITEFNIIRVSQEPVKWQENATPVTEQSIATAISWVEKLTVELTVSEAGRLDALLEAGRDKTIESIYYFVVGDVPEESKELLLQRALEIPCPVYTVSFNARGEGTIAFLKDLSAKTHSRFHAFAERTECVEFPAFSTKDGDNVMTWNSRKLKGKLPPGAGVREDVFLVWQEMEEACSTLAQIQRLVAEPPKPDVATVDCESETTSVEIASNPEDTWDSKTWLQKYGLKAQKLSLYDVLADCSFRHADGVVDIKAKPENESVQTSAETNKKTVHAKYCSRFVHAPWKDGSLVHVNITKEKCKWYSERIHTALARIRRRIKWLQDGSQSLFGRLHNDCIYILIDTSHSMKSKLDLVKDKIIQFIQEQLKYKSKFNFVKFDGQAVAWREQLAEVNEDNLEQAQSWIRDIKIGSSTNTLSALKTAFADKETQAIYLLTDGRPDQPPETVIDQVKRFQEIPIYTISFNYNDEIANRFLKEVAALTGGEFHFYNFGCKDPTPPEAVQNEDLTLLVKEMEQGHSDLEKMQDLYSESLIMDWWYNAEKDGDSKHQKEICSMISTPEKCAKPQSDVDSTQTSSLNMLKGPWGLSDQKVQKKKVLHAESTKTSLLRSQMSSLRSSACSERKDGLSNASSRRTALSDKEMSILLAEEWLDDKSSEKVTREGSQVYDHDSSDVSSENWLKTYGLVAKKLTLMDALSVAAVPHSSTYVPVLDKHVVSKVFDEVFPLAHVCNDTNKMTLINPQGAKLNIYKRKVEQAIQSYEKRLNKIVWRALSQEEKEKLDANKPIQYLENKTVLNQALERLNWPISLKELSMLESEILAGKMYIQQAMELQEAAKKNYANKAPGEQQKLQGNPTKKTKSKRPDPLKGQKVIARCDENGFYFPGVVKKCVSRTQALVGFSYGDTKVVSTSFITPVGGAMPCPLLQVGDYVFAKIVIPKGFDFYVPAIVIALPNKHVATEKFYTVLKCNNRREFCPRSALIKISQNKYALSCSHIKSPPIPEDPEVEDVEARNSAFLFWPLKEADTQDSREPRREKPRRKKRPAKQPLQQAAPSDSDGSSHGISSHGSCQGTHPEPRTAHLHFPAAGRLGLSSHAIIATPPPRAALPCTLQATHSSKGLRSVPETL
UniProt Q9Y5K5, sequence (Q9Y5K5 whole entry, looked up): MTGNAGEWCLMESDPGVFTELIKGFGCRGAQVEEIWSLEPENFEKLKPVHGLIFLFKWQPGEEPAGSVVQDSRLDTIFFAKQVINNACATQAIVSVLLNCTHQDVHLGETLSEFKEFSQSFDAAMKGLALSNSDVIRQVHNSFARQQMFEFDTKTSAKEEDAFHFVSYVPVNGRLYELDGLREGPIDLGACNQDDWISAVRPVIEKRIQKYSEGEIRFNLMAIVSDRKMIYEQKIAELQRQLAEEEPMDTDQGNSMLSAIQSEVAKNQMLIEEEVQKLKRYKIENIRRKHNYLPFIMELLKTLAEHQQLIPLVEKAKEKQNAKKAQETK
UniProt Q93009, sequence (Q93009 whole entry, looked up): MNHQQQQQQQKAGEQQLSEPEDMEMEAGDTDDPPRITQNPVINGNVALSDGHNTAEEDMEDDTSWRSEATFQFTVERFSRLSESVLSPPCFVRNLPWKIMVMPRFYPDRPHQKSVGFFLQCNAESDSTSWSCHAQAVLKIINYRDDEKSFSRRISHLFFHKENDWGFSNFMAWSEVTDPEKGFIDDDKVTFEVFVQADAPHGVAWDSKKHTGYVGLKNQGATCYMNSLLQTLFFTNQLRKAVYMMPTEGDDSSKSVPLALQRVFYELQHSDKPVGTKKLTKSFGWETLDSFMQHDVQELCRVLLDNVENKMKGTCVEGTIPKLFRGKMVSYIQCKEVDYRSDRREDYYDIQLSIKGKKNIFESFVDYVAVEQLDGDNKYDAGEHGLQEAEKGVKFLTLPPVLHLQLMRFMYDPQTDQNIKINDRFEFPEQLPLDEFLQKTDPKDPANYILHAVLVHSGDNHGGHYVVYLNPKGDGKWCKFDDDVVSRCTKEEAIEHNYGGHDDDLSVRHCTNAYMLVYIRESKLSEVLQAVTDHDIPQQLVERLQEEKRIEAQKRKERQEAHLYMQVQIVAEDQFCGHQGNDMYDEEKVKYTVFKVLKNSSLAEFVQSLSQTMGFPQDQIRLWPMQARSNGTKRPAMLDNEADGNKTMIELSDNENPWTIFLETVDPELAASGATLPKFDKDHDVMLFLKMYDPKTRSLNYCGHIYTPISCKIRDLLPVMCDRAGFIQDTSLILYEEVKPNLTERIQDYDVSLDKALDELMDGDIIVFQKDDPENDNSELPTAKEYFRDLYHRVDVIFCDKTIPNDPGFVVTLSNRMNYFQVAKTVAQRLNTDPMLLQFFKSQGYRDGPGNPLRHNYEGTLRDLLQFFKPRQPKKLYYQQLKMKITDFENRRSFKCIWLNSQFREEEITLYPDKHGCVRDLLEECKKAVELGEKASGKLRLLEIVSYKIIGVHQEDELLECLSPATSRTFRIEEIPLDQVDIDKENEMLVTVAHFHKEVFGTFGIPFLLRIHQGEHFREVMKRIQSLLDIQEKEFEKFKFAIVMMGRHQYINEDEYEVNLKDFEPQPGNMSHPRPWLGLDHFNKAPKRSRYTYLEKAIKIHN
UniProt Q9BTX3, sequence (Q9BTX3 whole entry, looked up): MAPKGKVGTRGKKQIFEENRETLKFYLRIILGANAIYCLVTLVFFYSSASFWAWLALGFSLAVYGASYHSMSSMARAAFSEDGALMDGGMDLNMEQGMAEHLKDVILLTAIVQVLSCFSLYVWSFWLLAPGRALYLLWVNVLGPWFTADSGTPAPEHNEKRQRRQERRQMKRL
UniProt O43592, sequence (O43592 whole entry, looked up): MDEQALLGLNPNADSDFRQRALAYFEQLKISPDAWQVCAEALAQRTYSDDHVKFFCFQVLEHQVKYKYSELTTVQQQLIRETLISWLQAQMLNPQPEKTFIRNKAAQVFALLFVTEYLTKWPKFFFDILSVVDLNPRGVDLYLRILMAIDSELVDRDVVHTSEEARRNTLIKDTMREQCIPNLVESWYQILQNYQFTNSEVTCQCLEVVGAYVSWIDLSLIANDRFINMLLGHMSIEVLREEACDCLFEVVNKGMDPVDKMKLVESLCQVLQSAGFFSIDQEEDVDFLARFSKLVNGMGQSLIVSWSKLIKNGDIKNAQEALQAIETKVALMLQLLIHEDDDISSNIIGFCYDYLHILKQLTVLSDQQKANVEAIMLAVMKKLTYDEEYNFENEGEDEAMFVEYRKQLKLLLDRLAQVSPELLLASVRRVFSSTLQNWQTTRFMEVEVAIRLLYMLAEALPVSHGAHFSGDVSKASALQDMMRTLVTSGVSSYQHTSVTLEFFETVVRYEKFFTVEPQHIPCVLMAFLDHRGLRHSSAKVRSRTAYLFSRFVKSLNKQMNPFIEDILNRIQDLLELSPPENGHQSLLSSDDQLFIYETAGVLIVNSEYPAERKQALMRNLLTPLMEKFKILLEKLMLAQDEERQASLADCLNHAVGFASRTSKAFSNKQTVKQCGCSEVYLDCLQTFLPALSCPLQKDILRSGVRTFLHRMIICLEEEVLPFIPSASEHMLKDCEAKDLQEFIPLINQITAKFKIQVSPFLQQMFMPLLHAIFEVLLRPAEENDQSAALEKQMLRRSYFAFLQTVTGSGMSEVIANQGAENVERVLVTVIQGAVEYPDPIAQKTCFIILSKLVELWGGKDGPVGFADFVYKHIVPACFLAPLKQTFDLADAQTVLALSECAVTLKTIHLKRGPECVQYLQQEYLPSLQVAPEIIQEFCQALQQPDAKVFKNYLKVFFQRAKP
UniProt Q9UDW1, sequence (Q9UDW1 whole entry, looked up): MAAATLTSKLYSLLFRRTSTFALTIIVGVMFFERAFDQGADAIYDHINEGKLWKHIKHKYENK
UniProt Q6NXR4, sequence (Q6NXR4 whole entry, looked up): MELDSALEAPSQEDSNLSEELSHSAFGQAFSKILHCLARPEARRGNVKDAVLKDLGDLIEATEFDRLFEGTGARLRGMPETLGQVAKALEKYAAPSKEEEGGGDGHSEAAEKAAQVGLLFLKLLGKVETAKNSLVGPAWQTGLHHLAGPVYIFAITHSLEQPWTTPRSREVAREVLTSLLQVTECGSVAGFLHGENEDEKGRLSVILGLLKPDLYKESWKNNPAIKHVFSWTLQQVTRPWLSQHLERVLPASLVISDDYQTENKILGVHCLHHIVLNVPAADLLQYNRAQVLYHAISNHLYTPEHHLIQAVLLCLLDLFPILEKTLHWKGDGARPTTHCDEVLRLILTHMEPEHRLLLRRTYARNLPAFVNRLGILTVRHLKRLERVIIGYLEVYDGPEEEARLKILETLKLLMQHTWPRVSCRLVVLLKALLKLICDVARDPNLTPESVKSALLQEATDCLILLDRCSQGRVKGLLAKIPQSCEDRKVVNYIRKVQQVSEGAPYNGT

log2 fold change, inactive:
TRAPPC6B (UniProt Q86SZ2) 0.026
UCHL5 isoform 3 (UniProt Q9Y5K5) 0.047
XPOT (UniProt O43592) -0.035
TMEM208 (UniProt Q9BTX3) -0.021
UFM1 (UniProt P61960) 0.026
UQCR10 (UniProt Q9UDW1) -0.026
USP7 (UniProt Q93009) 0.089
WDR46 (UniProt O15213) -0.209
TTI2 (UniProt Q6NXR4) 0
XPO1 (UniProt O14980) 0.019
TRMT10A (UniProt Q8TBZ6) -0.01
TMEM87B (UniProt Q96K49) 0.035
VPS13B (UniProt Q7Z7G8) 0.032
VPS33A (UniProt Q96AX1) 0.025
VWA3B isoform 6 (UniProt Q502W6) 0.107

Compound: C/C(=N\NC(=O)C1=CC(=CC=C1)S(=O)(=O)N2CCOCC2)/C3=C(C=CC(=C3)Cl)O
Assay: as above
Method in brief: as §1

log2 fold change, inactive:
TMEM223 (UniProt A0PJW6) 0.052
USP25 isoform 3 (UniProt Q9UHP3) 0.086
VPS41 (UniProt P49754) 0.076
WDR47 (UniProt O94967) 0.065
TMEM128 (UniProt Q5BJH2) 0
WDR41 (UniProt Q9HAD4) 0.038
TMEM9 (UniProt Q9P0T7) 0.008
VPS51 (UniProt Q9UID3) 0.123
TYW1 (UniProt Q9NV66) 0.012
TUBAL3 (UniProt A6NHL2) 0.096
TOM1L1 (UniProt O75674) -0.009
TPR (UniProt P12270) 0.023
TP53BP1 isoform 2 (UniProt Q12888) 0.019
TRAPPC2L (UniProt Q9UL33) 0.062
U2AF1 isoform 2 (UniProt Q01081) 0.119
TMEM9B (UniProt Q9NQ34) -0.044
VPS37A (UniProt Q8NEZ2) 0.113
WEE1 (UniProt P30291) -0.06
TNFAIP8 isoform 4 (UniProt O95379) 0.071
UBAP2L isoform 5 (UniProt Q14157) -0.005
WDR43 (UniProt Q15061) -0.003
UFD1 isoform 1 (UniProt Q92890) 0.019
TRAPPC6B (UniProt Q86SZ2) 0.07
UCHL5 isoform 3 (UniProt Q9Y5K5) 0.106
XPOT (UniProt O43592) 0.069
TMEM208 (UniProt Q9BTX3) 0.032
UFM1 (UniProt P61960) 0.072
UQCR10 (UniProt Q9UDW1) 0.056
USP7 (UniProt Q93009) 0.139
WDR46 (UniProt O15213) -0.231
TTI2 (UniProt Q6NXR4) 0.053
XPO1 (UniProt O14980) 0.118
TRMT10A (UniProt Q8TBZ6) 0.044
TMEM87B (UniProt Q96K49) 0.059
VPS13B (UniProt Q7Z7G8) 0.024
VPS33A (UniProt Q96AX1) 0.035
VWA3B isoform 6 (UniProt Q502W6) -0.036
